# Activity calls are given as the source filed them. Unless noted, how the calls were made is not given here.
# Legend:
# [1] = compounds binding Alexa647 anti-His antibody – biochemical, small-molecule microarray, 635 nm fluorescence, artefact control for SMM control protein annotation, primary screen (AID 1128); details: higher = more signal;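 further: score merges feature fluorescence with signal-to-noise for each printed compound spot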
# [2] = system: Human papillomavirus type 1a E7 protein (residues 1-88); assay: HPV1a E7 small-molecule binders, primary screen, biochemical, small-molecule microarray, residues 1-88, 635 nm (AID 1129); details: small-molecule microarray binding, fluorescence 635 nm; higher = more signal
# [3] = target: Focal adhesion kinase 1 (Homo sapiens) (UniProt Q05397); assay: PTK2 protein binding on printed compound slides – biochemical, small-molecule microarray, 635/667 nm fluorescence, BSA, DTT, primary screen (AID 1130); details: 635 nm fluorescence, higher = more signal;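 further: composite of spot emission at 667 nm and signal to noise over triplicate slides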
# Sequence of Focal adhesion kinase 1 (Homo sapiens) (Q05397 whole entry, looked up): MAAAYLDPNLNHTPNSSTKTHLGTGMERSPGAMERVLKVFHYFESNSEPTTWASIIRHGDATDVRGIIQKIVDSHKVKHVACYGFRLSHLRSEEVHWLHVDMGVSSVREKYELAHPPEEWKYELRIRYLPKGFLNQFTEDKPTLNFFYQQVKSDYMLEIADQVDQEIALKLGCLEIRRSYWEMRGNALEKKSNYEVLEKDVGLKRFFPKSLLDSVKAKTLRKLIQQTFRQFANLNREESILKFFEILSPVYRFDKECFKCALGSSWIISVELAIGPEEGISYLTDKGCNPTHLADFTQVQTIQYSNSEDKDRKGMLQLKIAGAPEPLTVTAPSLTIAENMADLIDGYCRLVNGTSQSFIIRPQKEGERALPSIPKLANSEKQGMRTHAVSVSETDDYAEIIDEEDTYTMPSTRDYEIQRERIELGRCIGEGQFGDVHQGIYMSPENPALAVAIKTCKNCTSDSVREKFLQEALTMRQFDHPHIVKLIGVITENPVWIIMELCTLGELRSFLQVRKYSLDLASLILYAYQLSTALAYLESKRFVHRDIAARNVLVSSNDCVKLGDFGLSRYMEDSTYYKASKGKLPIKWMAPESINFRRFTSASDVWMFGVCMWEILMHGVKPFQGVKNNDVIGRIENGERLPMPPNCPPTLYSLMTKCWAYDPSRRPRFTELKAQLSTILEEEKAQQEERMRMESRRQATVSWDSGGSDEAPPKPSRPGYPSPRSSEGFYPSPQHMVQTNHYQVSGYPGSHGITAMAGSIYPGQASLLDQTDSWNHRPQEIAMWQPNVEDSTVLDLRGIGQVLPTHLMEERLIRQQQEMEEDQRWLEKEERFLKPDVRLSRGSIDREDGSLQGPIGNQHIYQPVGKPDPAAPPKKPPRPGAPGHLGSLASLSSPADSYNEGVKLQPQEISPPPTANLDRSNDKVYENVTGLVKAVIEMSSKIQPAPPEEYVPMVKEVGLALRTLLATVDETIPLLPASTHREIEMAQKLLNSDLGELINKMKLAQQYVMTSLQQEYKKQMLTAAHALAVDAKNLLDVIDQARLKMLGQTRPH
# [4] = system: Fibrinogen (Alexa647-labelled); assay: Alexa647-fibrinogen binding to printed small molecules – biochemical, small-molecule microarray, 635/667 nm fluorescence, artefact control for SMM control-protein annotation, profiling panel (AID 1131); details: fibrinogen-A647 binding fluorescence, higher = more signal;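 further: z-score merges 667 nm fluorescence with per-spot signal-to-noise over triplicate slides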
# [5] = target: Follistatin (Homo sapiens) (UniProt P19883); assay: FST protein binding to printed compounds – biochemical, small-molecule microarray, 635/667 nm fluorescence, primary screen (AID 1132); details: 635 nm fluorescence, higher = more signal
# Sequence of Follistatin (Homo sapiens) (P19883 whole entry, looked up): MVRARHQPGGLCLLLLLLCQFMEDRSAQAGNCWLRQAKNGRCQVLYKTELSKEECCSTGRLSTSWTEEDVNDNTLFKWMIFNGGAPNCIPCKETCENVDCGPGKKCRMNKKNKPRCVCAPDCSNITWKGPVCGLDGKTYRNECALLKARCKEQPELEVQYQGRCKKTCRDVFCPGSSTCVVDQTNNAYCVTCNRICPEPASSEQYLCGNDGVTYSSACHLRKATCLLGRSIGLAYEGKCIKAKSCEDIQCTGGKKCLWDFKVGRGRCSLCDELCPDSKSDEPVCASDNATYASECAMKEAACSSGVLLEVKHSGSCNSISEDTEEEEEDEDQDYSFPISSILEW
# [6] = target: Fibroblast growth factor 2 (Homo sapiens) (UniProt P09038); assay: basic fibroblast growth factor binding to printed compounds – biochemical, small-molecule microarray, 635/667 nm fluorescence, primary screen (AID 1133); details: FGF2, fluorescence 635/667, higher = more signal
# Sequence of Fibroblast growth factor 2 (Homo sapiens) (P09038 whole entry, looked up): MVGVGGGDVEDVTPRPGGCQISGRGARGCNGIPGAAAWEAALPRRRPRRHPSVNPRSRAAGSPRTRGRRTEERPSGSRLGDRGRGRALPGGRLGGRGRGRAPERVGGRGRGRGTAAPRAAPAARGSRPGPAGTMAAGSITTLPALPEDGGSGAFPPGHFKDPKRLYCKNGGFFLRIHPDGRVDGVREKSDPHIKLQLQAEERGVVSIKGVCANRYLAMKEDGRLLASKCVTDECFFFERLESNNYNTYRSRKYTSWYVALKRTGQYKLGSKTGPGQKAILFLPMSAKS
# [7] = JC-1 mitochondrial potential readout, lung cancer cells – cell-based, A549, JC-1 fluorescence, basal, 24 h, 100 nL, profiling panel (AID 1138); details: higher = more signal;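 further: A549 lung adenocarcinoma cells under basal conditions with no added stimulus; test concentration not given here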
# Lefty1 = Lefty1 protein binding to printed compounds – biochemical, small-molecule microarray, 635/667 nm fluorescence, primary screen (AID 1139); details: fluorescence 635/667, higher = more signal
# [8] = system: wheat germ agglutinin (Triticum aestivum), Alexa647-labelled; assay: Alexa647-WGA lectin binding to printed small molecules – biochemical, small-molecule microarray, 635/667 nm fluorescence, artefact control for SMM control-protein annotation, profiling panel (AID 1140); details: WGA-A647 binding, 635 nm fluorescence, higher = more signal;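 further: score merges 667 nm feature emission with signal to noise over triplicate slides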
# [9] = target: Luciferin 4-monooxygenase (Photinus pyralis) (UniProt P08659); assay: inhibition of purified Photinus pyralis luciferase – biochemical, luminescence, purified enzyme, 2006 set, primary screen (AID 1141); details: purified firefly luciferase, SteadyGlo luminescence, 30 min; higher = more signal, called active from +8 up or from −8 down;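 further: cell-free assay with purified firefly luciferase at 100 ng per well in PBS; test concentration not given here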
# Sequence of Luciferin 4-monooxygenase (Photinus pyralis) (P08659 whole entry, looked up): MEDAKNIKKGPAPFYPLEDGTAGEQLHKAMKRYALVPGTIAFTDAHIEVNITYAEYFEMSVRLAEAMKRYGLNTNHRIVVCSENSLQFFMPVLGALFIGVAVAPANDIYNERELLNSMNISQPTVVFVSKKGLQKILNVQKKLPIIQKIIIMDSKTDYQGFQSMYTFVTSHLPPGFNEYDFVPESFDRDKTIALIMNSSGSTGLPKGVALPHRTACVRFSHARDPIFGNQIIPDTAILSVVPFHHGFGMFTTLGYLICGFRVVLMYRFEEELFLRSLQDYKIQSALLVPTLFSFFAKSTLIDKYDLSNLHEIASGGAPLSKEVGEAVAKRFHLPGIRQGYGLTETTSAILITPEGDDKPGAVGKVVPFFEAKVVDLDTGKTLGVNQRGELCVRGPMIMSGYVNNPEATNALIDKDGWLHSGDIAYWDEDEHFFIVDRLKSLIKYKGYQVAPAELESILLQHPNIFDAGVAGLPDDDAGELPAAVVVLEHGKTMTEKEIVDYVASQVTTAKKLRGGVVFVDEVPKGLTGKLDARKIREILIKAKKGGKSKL
# [10] = system: Wnt5a (protein binding on small-molecule microarray); assay: small molecules binding Wnt5a protein – biophysical, small-molecule microarray, 635/667 nm fluorescence, primary screen (AID 1142); details: 635 nm fluorescence, higher = more signal;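 further: fluorescence read at 667 nm with signal to noise per printed feature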
# [11] = ATP-based viability of Huh7 replicon cells – cell-based, CellTiter-Glo luminescence, basal, 48 h, cytotoxicity control for HCV replication inhibitor project, primary screen (AID 1143); details: higher = more signal, called active from +8 up or from −8 down;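 further: Huh7 hepatoma cells carrying a hepatitis C replication reporter with no stimulus; test concentration not given here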
# [12] = Pseudomonas biofilm growth suppression – PAO1 strain, BacTiter-Glo luminescence, LB-PBS, primary screen (AID 1144); details: P. aeruginosa PAO1 biofilm, 12 h, higher = more signal
# [13] = basal CRE-LacZ reporter activity in PC12 – cell-based, unstimulated, primary screen (AID 1145); details: no forskolin, luminescence, 4.5 h, higher = more signal, called active from +8 up or from −8 down
# [14] = forskolin-driven CRE-LacZ activity in PC12 – cell-based, CRE-LacZ reporter, forskolin-stimulated, primary screen (AID 1146); details: luminescence, 4.5 h, higher = more signal, called active from +8 up or from −8 down;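 further: PC12 cells with 6xCRE LacZ reporter stimulated by forskolin 10 µM; beta-galactosidase reporter signal reflecting CREB driven transcription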
# [15] = target: Streptavidin (Streptomyces avidinii) (UniProt P22629); assay: compounds binding control protein streptavidin – biophysical, small-molecule microarray, 635/667 nm fluorescence, artefact control for SMM compound annotation, primary screen (AID 1147); details: higher = more signal;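 further: signal reflects streptavidin binding to arrayed compounds as a control protein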
# Sequence of Streptavidin (Streptomyces avidinii) (P22629 whole entry, looked up): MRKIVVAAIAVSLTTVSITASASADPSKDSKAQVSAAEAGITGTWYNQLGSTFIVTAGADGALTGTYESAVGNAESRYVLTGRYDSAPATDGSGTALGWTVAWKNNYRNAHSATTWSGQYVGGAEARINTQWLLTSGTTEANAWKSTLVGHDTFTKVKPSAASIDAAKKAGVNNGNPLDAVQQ
# [16] = probe aInhba binding on compound microarray – biochemical, small-molecule microarray, 635/667 nm fluorescence, primary screen (AID 1148); details: higher = more signal;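 further: score merges 667nm spot fluorescence with signal-to-noise for antibody binding to printed compounds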
# Torsin-1A (Homo sapiens) [17] = target: Torsin-1A (Homo sapiens) (UniProt O14656); assay: TOR1A wild-type binding on microarray – cell lysate, small-molecule microarray, lysate, 635/667 nm, primary screen (AID 1149); details: COS7 hTOR1A-WT lysate, 635 nm fluorescence, higher = more signal
# Sequence of Torsin-1A (Homo sapiens) (O14656 whole entry, looked up): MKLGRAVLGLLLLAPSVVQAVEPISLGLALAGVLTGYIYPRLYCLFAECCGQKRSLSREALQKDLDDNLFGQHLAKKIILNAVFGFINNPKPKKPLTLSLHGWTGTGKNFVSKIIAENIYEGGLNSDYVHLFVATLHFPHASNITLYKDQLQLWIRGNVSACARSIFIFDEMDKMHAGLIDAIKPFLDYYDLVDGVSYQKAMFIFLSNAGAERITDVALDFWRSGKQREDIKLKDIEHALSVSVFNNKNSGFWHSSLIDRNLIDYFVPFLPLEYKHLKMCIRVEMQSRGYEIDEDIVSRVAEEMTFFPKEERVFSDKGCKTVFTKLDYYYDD
# Torsin-1A (Homo sapiens) [18] = target: Torsin-1A (Homo sapiens) (UniProt O14656); assay: torsin A mutant lysate binding on microarrays – cell lysate, small-molecule microarray, COS7 lysate, 635/667 nm fluorescence, primary screen (AID 1150); details: COS7 hTOR1A mutant lysate, 635 nm fluorescence, higher = more signal;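 further: score pools 667 nm emission and signal to noise measuring lysate protein binding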
# [19] = system: Sonic hedgehog protein (Shh); assay: Sonic hedgehog microarray binding compounds – biochemical, small-molecule microarray, 635/667 nm fluorescence, primary screen (AID 1151); details: 635 nm fluorescence, higher = more signal;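 further: Shh protein binding to compounds spotted on small-molecule microarray slides; score combines spot fluorescence intensity with signal-to-noise across triplicate slides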
Structure (SMILES),composite z-score [1],composite z-score [2],composite z-score [3],composite z-score [4],composite z-score [5],composite z-score [6],z-score [7],composite z-score (Lefty1),composite z-score [8],z-score [9],composite z-score [10],z-score [11],z-score [12],z-score [13],z-score [14],composite z-score [15],composite z-score [16],composite z-score (Torsin-1A (Homo sapiens) [17]),composite z-score (Torsin-1A (Homo sapiens) [18]),composite z-score [19]
COc1cc2c(cc1OC)CN(C(=O)[C@@H]1[C@H]3C(=O)O[C@H](c4ccccc4)[C@H](c4ccccc4)N3[C@H](c3ccc(OCCO)cc3)[C@@]13C(=O)Nc1ccc(C#CC4(O)CCCCCC4)cc13)CC2,0.367,1.18,-0.226,0.966,1.41,1.13,-0.989,1.38,0.831,-7.42 (inactive),0.754,-3.13 (inactive),-1.35 (inactive),-0.608 (inactive),0.419 (inactive),1.51,-0.164,0.746,1.09,1.44
O=C1N(Cc2ccccc2)c2ccccc2[C@@H]2OC(c3ccc(OCCCO)cc3)=N[C@]12Cc1ccccc1,0.205,1.24,0.623,0.787,1.12,1.12,-1.31,0.183,0.849,-3.86 (inactive),-0.0069,-4.55 (inactive),-0.236 (inactive),1.37 (inactive),-1.64 (inactive),0.89,-0.0332,0.378,0.534,0.809
N#Cc1ccc(NN2C(C(O)c3ccc(F)cc3)C=CC3C(=O)N(c4ccccc4)C(=O)C32)cc1 (stereo not given),1.57,0.57,0.171,0.797,0.0089,0.866,0.324,-0.577,0.94,0.646 (inactive),0.0035,0.632 (inactive),-0.377 (inactive),0.629 (inactive),0.521 (inactive),0.945,-0.0791,0.0271,-0.0504,-0.304
O=C1OCC=C[C@H]2OC34C=CCN(c5ccc(Cl)cc5)C(=O)[C@H]3N(CCO)C(=O)[C@@H]4[C@@H]12 (stereo not given in full),0.745,-0.658,-0.588,-1.36,-1.12,-1.06,0.805,-0.78,-0.729,-0.386 (inactive),-0.649,0.168 (inactive),3.17 (inactive),0.601 (inactive),-0.663 (inactive),-1.02,-0.26,-0.846,-1.84,-0.889
CCCCCCc1nc(C2CC2)cc2c1[Si](C(C)C)(C(C)C)OC2,-1.08,-1.14,-0.295,0.691,-0.706,-0.644,-1.37,-0.568,-0.222,0.766 (inactive),-0.306,-2.44 (inactive),-0.486 (inactive),1.59 (inactive),0.997 (inactive),0.312,-0.261,-0.522,-0.751,-0.694
O=C1C=C(c2ccccc2)C(=O)c2ccc([C@H]3Oc4ccccc4S(=O)(=O)N4CCC[C@@H]34)cc21,-0.398,-0.315,-0.29,-0.506,0.428,-0.0096,-1.69,0.203,-0.0704,-2.04 (inactive),0.34,-6.42 (inactive),0.016 (inactive),9.47 (active),33 (active),-0.309,-0.258,0.0359,1.97,0.222
COc1ccc(CCNC(=O)[C@@H]2c3ccccc3C(=O)N(Cc3cc(C(F)(F)F)cc(C(F)(F)F)c3)[C@H]2c2ccc(CO)cc2)cc1,2.15,0.102,-0.152,0.629,0.255,-0.258,1.95,-0.297,0.985,-1.16 (inactive),0.822,-1.41 (inactive),0.703 (inactive),0.441 (inactive),0.632 (inactive),0.915,-0.016,-0.498,-0.181,0.355
O=C(CS)NCCCCCCNC(=O)[C@H]1C[C@H]2C(=O)N[C@@H](Cc3ccccc3)C(=O)N2[C@H]1c1ccc(O)cc1,1.29,1.25,0.904,0.476,1.22,1.62,-1.61,0.852,0.195,-1.17 (inactive),0.491,0.167 (inactive),-0.31 (inactive),0.822 (inactive),0.368 (inactive),-0.513,-0.162,1.08,0.768,1.62
CN1C(=O)C2C=CC(C(O)C#Cc3ccccc3)N(Nc3ccccc3)C2C1=O (stereo not given),0.974,1.24,0.884,0.985,1.18,0.101,1.11,0.473,1.24,-1.21 (inactive),0.399,0.254 (inactive),-0.141 (inactive),-0.515 (inactive),0.526 (inactive),1.38,0.153,0.663,0.889,0.592
CN1C(=O)C2C=CC(C(O)c3ccc(F)cc3)N(Nc3ccccc3)C2C1=O (stereo not given),2.27,1.14,1.04,0.802,0.576,-0.319,-0.575,0.253,0.0088,-0.112 (inactive),-0.126,0.457 (inactive),-0.293 (inactive),0.0535 (inactive),0.754 (inactive),0.473,0.203,-0.319,0.363,0.137

# — PubChem BioAssay
